# Compounds with a hit are over-represented: about 31% of the library has one in this group of screens.
# CYP2C9 inh = blocks human cytochrome P450 2C9. hit rate 20% among 96,000. P11712. inhibition, % at 5 µM. CYP2C9 Supersomes, luciferin-H conversion, luminescence;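 active means blocking of liver enzyme CYP2C9 beyond about 50% at 5 µM, limit read from the data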
# CYP2C19 inh = inhibitors of human CYP2C19. AID 778. P33261. inhibition, % at 5 µM. hit rate 21% among 96,000. CYP2C19 Supersomes, luciferin-H EGE luminescence, 30 min;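 active means CYP2C19 inhibition above a set limit at 5 µM in the primary screen, cut at about 50% in these data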;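 further: plate controls were negative control wells for no effect and 2.5 mM tranylcypromine positive control for full effect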
# Target sequence (P33261 whole entry, looked up): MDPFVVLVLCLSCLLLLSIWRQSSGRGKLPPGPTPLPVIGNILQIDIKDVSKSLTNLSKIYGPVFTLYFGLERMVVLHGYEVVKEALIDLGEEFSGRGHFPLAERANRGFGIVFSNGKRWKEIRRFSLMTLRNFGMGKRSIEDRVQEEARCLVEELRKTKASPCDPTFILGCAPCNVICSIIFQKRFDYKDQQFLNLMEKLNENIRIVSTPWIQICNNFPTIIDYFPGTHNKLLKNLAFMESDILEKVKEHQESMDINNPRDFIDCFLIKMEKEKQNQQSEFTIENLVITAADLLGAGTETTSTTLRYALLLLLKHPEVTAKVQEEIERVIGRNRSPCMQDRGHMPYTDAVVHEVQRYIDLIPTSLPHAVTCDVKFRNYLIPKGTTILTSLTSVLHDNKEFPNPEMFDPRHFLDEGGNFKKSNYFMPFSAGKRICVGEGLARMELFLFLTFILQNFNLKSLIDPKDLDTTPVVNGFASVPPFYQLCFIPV
# CYP2C9 activ = increases human cytochrome P450 2C9 activity; P11712; recombinant CYP2C9, luciferin-H conversion, luminescence; active compounds read high; factor 1 = untreated enzyme, 0 = blocked; activation factor at 5 µM; hit rate 1.4% among 96,000; AID 1024;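 active means activation factor of 2 or more for CYP2C9 at a 5 µM dose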;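 further: 0 = sulfaphenazole-blocked wells and 1 = vehicle-only wells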
# CYP2C19 act = cytochrome P450 2C19 (human) activation; 96,000 tested, under 10 active; activation factor at 5 µM; recombinant CYP2C19, luciferin-H EGE luminescence; active compounds read high; 0 = fully inhibited enzyme, 1 = untreated enzyme; P33261;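 active means activation factor of at least 2 at 5 µM in the primary screen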;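 further: 0 = wells with 2.5 mM tranylcypromine and 1 = vehicle-only wells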
# * marks the source's active call; other numbers are inactive results.
SMILES,CYP2C9 inh,CYP2C19 inh,CYP2C9 activ,CYP2C19 act
O=C(c1ccc(Oc2ccccc2)cc1)c1nc2c(n1O)CCCC2,67.3*,15.5,0.3,0.8
CCOC(=O)c1[nH]c(C)c(C(=O)Nc2ccc(Cl)cc2)c1C,2.7,13.8,1,0.9
Cc1cc(C)n(S(=O)(=O)c2cc(C)c(C)cc2C)n1,-4.2,17.6,1,0.8
O=C(Nc1ccccc1)c1cccc(N2C(=O)CCC2=O)c1,31.3,44.4,0.7,0.6
CCOC(=O)C1CCN(C(=O)COc2ccc(S(=O)(=O)NC(C)(C)C)cc2)CC1,19.1,1.8,0.8,1
Cc1cc(NC(=O)c2ccc(Cn3nc(C)c(Br)c3C)o2)no1,31.5,48.8,0.7,0.5
CCOC(=O)c1cnc(-n2nc(C)cc2C)nc1NC1CCCCC1,42.9,2.1,0.6,1
COC(=O)c1sc(NC(=O)c2cc(-c3ccccc3)nc3ccccc23)c(C#N)c1C,64.5*,7.5,0.4,0.9
CCCCNC(=O)CSc1cc(=O)n(C)c2ccccc12,-3.9,9.0,1,0.9
O=C(N1CCOCC1)N(Cc1ccco1)CC1CCCO1 (stereo not drawn),9.0,-3.3,0.9,1
O=C(c1cc2ccccc2oc1=O)N(Cc1ccco1)CC1CCCO1 (stereo not drawn),54.7*,12.0,0.5,0.9
O=c1ccc(Cc2ccccn2)n[nH]1,-12.3,-17.6,1.1,1.2
COc1ccc(NC(=O)COC(=O)CCCc2c[nH]c3ccccc23)cc1,81.2*,83.9*,0.2,0.2
O=C1CN(C(=O)COC(=O)c2cccc(S(=O)(=O)NCc3ccccc3)c2)c2ccccc2N1,68.0*,43.6,0.3,0.6
COc1ccc(C(CCc2ccc(C)o2)NC(=O)Nc2ccc(OC)cc2OC)cc1 (stereo not drawn),-7.4,-12.3,1.1,1.1
CCCC/C(C)=N/NC(=O)C(=O)NCCc1ccccc1,15.0,1.9,0.8,1
Cc1cccc(Cn2c(C(=O)OC(C)C)cc3c2ccn3C)c1,20.8,46.3,0.8,0.5
C=C(C)CN(CC)c1nc(N)c2c(N)nc3c(c2c1C#N)CC(=O)N3C12CC3CC(CC(C3)C1)C2,92.2*,42.1,0.1,0.6
O=C(NCc1nc2ccccc2[nH]1)c1cccc(S(=O)(=O)N2CCCC2)c1,39.3,4.4,0.6,1
CCOC(=O)c1nnn(-c2nonc2N)c1CN1CCCCCC1,-0.3,-1.6,1,1
CCC(C(=O)NC1CCCC1)N(Cc1ccco1)C(=O)Cn1nnc(-c2ccc(C)cc2)n1 (stereo not drawn),72.4*,82.8*,0.3,0.2
Cc1ccc(-c2cc(-c3ccc(Cl)cc3)c(C#N)c(N)n2)o1,57.3*,75.4*,0.4,0.2
c1ccc(COc2ccc(OCCn3cncn3)cc2)cc1,95.9*,91.5*,0,0.1
Cc1ccc(NC(=O)CSC2=C(C#N)C(c3ccco3)C3=C(CCCC3=O)N2)cc1 (stereo not drawn),43.3,17.8,0.6,0.8
COc1ccc(S(=O)(=O)N2CCC(n3cnc4cc(C(F)(F)F)ccc43)CC2)cc1,47.0,74.5*,0.5,0.3
SMILES,CYP2C9 inh,CYP2C19 inh,CYP2C9 activ,CYP2C19 act
O=C(c1ccc(Cl)c(S(=O)(=O)N2CCCCCC2)c1)N1CCN(c2ccccn2)CC1,56.8*,25.2,0.4,0.7
CCOC(=O)C1=NNC2C(=O)N(C3CCCCC3)C(=O)C12 (stereo not drawn),7.6,25.0,0.9,0.8
Cc1cc(C(=O)COC(=O)c2n[nH]c3ccccc23)c(C)n1CC1CCCO1 (stereo not drawn),-2.8,33.4,1,0.7
COc1ccc(CSCCN)cc1Cl,46.8,64.3*,0.5,0.4
COc1cccc(CSc2nc3ccccc3cc2C=O)c1,64.1*,25.2,0.4,0.7
CCOC(=O)c1ccccc1NC1CC(=O)N(c2ccccc2C)C1=O (stereo not drawn),75.8*,80.5*,0.2,0.2
CC(=O)Nc1cccc(-c2nnc(SCC(=O)n3c4c(c5ccccc53)CCCC4)n2C)c1,-11.6,92.9*,1.1,0.1
Cc1cccc2c1NC(C)CC2C (stereo not drawn),6.1,0.7,0.9,1
CCCCn1nnnc1NCc1cccc(OC)c1OC,61.9*,84.7*,0.4,0.2
CCOCCCNC(=O)Cc1ccc(OC)c(OC)c1,-3.3,0.7,1,1
O=C(CSc1ccc(Cl)cc1)Nc1ccc(NC(=O)c2ccco2)cc1,11.9,16.2,0.9,0.8
COc1ccc(NC(=O)CN2C(=O)C(C)Oc3ccccc32)c(OC)c1 (stereo not drawn),43.4,79.4*,0.6,0.2
